Screen size: about 310,000 compounds; about 14,000 (4.5%) showed an effect of 50% or more. Effects have a minus sign here. This excerpt belongs to a sample that is enriched for strong results.
target: human ether-à-go-go-related gene (hERG) potassium channel (human, UniProt Q12809); test: primary screen, population patch clamp on CHO cells stably expressing hERG; higher = less effect of the substance
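Note: peak tail current of the secondary pulse compared with the same well before compound.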

human ether-à-go-go-related gene (hERG) potassium channel, sequence (Q12809 whole entry, looked up): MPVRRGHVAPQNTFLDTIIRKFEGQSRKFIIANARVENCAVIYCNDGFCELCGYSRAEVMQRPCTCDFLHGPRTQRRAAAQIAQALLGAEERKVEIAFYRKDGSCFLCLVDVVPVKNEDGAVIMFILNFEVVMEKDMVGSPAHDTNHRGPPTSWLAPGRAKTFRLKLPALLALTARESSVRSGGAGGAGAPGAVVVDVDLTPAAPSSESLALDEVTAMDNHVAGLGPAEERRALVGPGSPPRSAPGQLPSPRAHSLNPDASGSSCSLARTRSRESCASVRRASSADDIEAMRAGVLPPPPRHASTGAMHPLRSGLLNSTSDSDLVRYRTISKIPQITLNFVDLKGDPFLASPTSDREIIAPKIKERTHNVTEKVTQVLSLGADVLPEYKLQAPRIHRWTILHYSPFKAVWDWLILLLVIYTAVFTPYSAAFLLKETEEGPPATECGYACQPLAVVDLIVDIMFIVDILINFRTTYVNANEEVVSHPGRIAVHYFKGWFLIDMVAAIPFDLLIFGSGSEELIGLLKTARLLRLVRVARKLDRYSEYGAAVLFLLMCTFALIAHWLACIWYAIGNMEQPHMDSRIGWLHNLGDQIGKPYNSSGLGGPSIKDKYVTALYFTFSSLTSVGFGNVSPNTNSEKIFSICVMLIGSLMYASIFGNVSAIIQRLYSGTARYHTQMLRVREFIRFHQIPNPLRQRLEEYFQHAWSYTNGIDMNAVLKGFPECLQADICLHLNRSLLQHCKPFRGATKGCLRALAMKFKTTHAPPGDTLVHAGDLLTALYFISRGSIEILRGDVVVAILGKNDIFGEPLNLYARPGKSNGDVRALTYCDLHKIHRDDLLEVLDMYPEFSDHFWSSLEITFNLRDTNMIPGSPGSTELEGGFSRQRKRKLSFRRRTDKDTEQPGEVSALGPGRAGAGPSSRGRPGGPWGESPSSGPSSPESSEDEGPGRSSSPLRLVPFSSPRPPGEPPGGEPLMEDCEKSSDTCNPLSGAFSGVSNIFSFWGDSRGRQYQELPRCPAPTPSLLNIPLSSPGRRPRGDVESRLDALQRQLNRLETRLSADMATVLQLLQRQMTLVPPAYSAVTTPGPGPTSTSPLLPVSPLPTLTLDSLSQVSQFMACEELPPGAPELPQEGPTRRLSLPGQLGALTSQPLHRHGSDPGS

SMILES | hERG current change (%, negative = inhibition) at 10uM [%]
Cc1ccc(-c2nc(CS(=O)CC(=O)N3CCN(c4ccccc4)CC3)c(C)o2)cc1 (stereo not shown) | -31.3
Cc1cc(NC(=O)CSc2ncnc3c2cnn3-c2ccccc2)no1 | -10.8
COc1cc(C(=O)N2CCN(C/C=C/c3ccccc3)CC2)cc(OC)c1C | -30.2
CCC(C)(C)NC(=O)CN(Cc1ccccc1Cl)C(=O)CCC(=O)Nc1cc(C)ccn1 | -4.7
O=C(CC(c1ccccc1)c1cc(Cl)ccc1O)N1CCCC1 (stereo not shown) | -17.5
CCOC(=O)C1CCCN(C(=O)CCCn2nnnc2CN2CCC(C)CC2)C1 (stereo not shown) | -8.13
Cc1cc(-c2nc(C)c(-c3nnc(SCC(=O)Nc4ccc(Cl)cc4)n3C)s2)no1 | 2.4
O=C(NCCCn1ccnc1)/C(=C\c1cccnc1)NC(=O)c1ccccc1Br | 5.24
c1coc(CNc2c3c(nc4ncnn24)CCC3)c1 | -29.6
Cc1cc(Cl)ccc1OCC(=O)N1CCCN(C(=O)COc2ccc(Cl)cc2C)CC1 | -58.5
CCOC(=O)CCc1c(C)nc2cc(-c3ccc(Cl)cc3)[nH]n2c1=O | -7.09
Cc1cccc(OCC(O)CN2CCN(S(=O)(=O)c3ccc(C)cc3C)CC2)c1 (stereo not shown) | -17.5
CN(Cc1ccccc1)C(=O)c1c[nH]c2ccc(S(=O)(=O)N3CCOCC3)cc2c1=O | 3.03
CCOC(=O)N1CCC(NC(=O)CSCc2nc(-c3cccc(OC)c3)oc2C)CC1 | -17.6
CC1CCC/C(=N\NC(=S)Nc2ccccc2)C1 (stereo not shown) | 7.36
Cc1c(C(=O)N2CCN(C(=O)c3ccco3)CC2)oc2c(Cl)cccc12 | -34.3
Cn1nc(OCCOc2ccccc2)ccc1=O | -4.45
CSc1ccc(S(=O)(=O)NCC(=O)OCC(=O)N2CCCCC2C)cc1[N+](=O)[O-] (stereo not shown) | 4.74
COc1ccc(-c2nc(Cn3c(SCc4ccccc4F)nc4ccncc43)c(C)o2)cc1 | 4.5
CCCn1c(=N)n(CC(O)c2ccc(C)cc2)c2ccccc21.Cl (stereo not shown) | -65.6
COc1cc(CC(=O)OCC(=O)Nc2ccc3c(c2)OCCO3)cc(OC)c1OC | 26
COc1ccc(NC(=O)CN(C)S(=O)(=O)c2cccc3nsnc23)cc1OC | -10.3

SMILES | hERG current change (%, negative = inhibition) at 10uM [%]
CCOC(=O)N1CCN(CCCc2ccccc2)CC1 | -6.26
CS(=O)(=O)N(CC(=O)NCc1ccc2c(c1)OCO2)c1ccccc1 | 6.97
O=C(Nc1cc(C(=O)N2CCCC2)ccc1N1CCCC1)C1CC1 | -12.9
CC(C)(C)c1ccc(/C=C2/SC(N3CCCC3)=NC2=O)cc1 | -51.1
CCOC(=O)c1cc2sc(C)cc2n1CC(=O)N1CCN(C(=O)c2ccco2)CC1 | -8.61
Cl.Clc1ccc(CN2C3=NCCCN3c3ccccc32)c(Cl)c1 | -66
CC(=O)OCC(=O)[C@@]1(OC(C)=O)[C@@H](C)C[C@H]2[C@@H]3C[C@H](F)C4=CC(=O)C=C[C@]4(C)[C@@]3(F)[C@@H](O)C[C@@]21C | -15.1
CCCCNC(=O)O[C@H]1C[C@@H]2CCN3C(=O)CCC[C@H]([C@H]1CC)[C@H]23 | -8.19
Cc1ccccc1NC(=O)NCC1CCN(Cc2cccc(Cl)c2)CC1 | -60
O=C(NCCN1CCOCC1)/C(=C\c1ccc(Br)cc1)NC(=O)c1cccs1 | -67.4
CCCN(CCC)C(=O)c1oc2ccccc2c1NC(=O)Cc1cccc(OC)c1 | 4.67
COc1ccccc1NC(=O)CN1CCC(c2nc3ccccc3[nH]2)CC1 | -43.6
CCCCC1=C([O-])C2N=CC=CC2=[N+](c2ccccn2)C1=O (stereo not shown) | 0.715
CSc1ccccc1C(=O)N1CCC(CCC(=O)NCc2ccc(F)cc2)CC1 | -12.4
CN(Cc1ccccc1NCC(=O)Nc1ccccc1C#N)C1CCCCC1 | -33
O=C(COC(=O)c1cccc(Oc2ccccc2)c1)NCc1ccco1 | 3.19
O=C(Nc1nc2ccccc2s1)C1CC(=O)N(c2ccccc2)C1 (stereo not shown) | -11.2
O=C(Nc1ccc2cn[nH]c2c1)c1ccc(S(=O)(=O)N2CCOCC2)cc1 | -19.7
Cc1nc2c(nnn2Cc2ccccc2)c(=O)n1-c1ccccc1 | 0.475
COc1ccc(C2c3ccc4ccccc4c3Oc3ncn(CCO)c(=N)c32)cc1 (stereo not shown) | -74.2
O=C(CSc1nnc(COc2cccc3cccnc23)o1)N1CCN(C(=O)c2ccco2)CC1 | 0.452
CC1(C)C/C(=N\NC(=S)Nc2ccccc2F)c2cc(O)ccc2O1 | -18.8

SMILES | hERG current change (%, negative = inhibition) at 10uM [%]
O=C(N/C(=C/c1cccc([N+](=O)[O-])c1)C(=O)N1CCOCC1)c1ccccc1Br | -7.05
O=C(c1ccc2nc(N3CCOCC3)sc2c1)N1CCN(C(=O)c2ccco2)CC1 | -47.4
O=C(c1ccc([N+](=O)[O-])cc1)N1CCN(C(=O)C2CCCCC2)CC1 | -28.5
Cc1ccc(C(=O)NNC(=O)Cn2nnc3ccccc32)cc1 | 13.3
CCc1[nH]nc2c1C(C(C)C)C(C#N)=C(N)O2 (stereo not shown) | 10.8
CC1CCN(c2nc3c(=O)[nH]c(N)nc3n2[C@@H]2O[C@H](CO)[C@@H](O)[C@H]2O)CC1 | 13.6
Cc1ccc(NC(=S)NCC2CCCO2)cc1C (stereo not shown) | -1.97
COCCCN1C(=O)c2ccc(C(=O)O)cc2C1=O | -0.568
CCOC(=O)NNc1nncc2ccccc12.Cl | 2.17
COc1cc2[nH]c(C(=O)N3CCN(c4ccc(F)cc4)CC3)cc2c(OC)c1OC | 17.9
CCCCOC(=O)CSc1nnc(-c2cc(OC)c(OC)c(OC)c2)o1 | -11.9
Cl.O=C(c1cccc(S(=O)(=O)N2CCCCC2)c1)N1CCN(Cc2ccccc2)CC1 | -56.6
Cc1ccc2nc(C)cc(Nc3ccc4c(c3)OCCO4)c2c1.Cl | -58.2
O=C(Nc1ccccc1OC(F)F)c1oc2ccccc2c1COc1ccccc1 | 0.283
Cc1cc(C)c2c(n1)nn1c(N3CCN(c4ccccc4)CC3)cc(C)nc21 | 4.66
CN1/C(=C\C=O)C(C)(C)c2ccccc21 | 12.9
CC(=O)OCc1c(C(F)(F)F)nn(C)c1Oc1cccc(C(F)(F)F)c1 | 2.3
CC(C)N(Cc1nnc(-c2ccccc2Br)o1)C(=O)c1cc(Cl)nc2ccccc12 | -24.9
O=C(O)c1cn(-c2ccccc2)nc1-c1cccnc1 | -1.94
Cc1ccc(C)c(NC(=S)NCc2ccccc2)c1 | 13.8
COC(=O)C(C#N)c1nc2ccccc2nc1N1CCCC1 (stereo not shown) | -0.357
CN1/C(=C/C=N/n2cnnc2)C(C)(C)c2ccccc21 | -1.92

SMILES | hERG current change (%, negative = inhibition) at 10uM [%]
O=C(NC1CCCCC1)c1ccc2snnc2c1 | 12.8
CCOC(=O)C1CCCN(C(=O)c2ccc(CNc3c(N4CCC(C)CC4)c(=O)c3=O)cc2)C1 (stereo not shown) | 5.83
O=C(/C=C/c1cccc([N+](=O)[O-])c1)Nn1c(-c2ccccc2F)nc2ccccc2c1=O | -23.1
Cc1cc(C)n2nc(SCC(=O)Nc3ccccc3)nc2n1 | -4.16
Cc1ccc(S(=O)(=O)NCC2CCC(C(=O)NCCCN3CCOCC3)CC2)cc1 (stereo not shown) | 10.8
CCCCC(=O)NC(=S)Nc1ccc(NC(=O)C(C)C)c(OC)c1 | 21.2
CN(C)CCCN(C(=O)c1ccc(S(=O)(=O)N2CCOCC2)cc1)c1nc2ccc(F)cc2s1.Cl | -58.7
COc1ccc(N2CCN(C(c3ccc4ncccc4c3)c3nnnn3C(C)C)CC2)cc1 (stereo not shown) | -51.7
CN(Cc1ccccc1O)CC1CCCN(CCc2ccc(Cl)cc2)C1 (stereo not shown) | -76.1
COc1ccc([C@H]2CC(=O)C=C(c3ccc4ncccc4c3)C2)cc1 | -3.25
Cc1[nH]n(-c2ccc([N+](=O)[O-])cc2)c(=O)c1C=NCCc1ccc(S(N)(=O)=O)cc1 | 10.7
COc1cccc(C(=O)NC2CCN(CC(=O)Nc3ccccc3Cl)CC2)c1 | -55.4
O=C(NC1CCCCCC1)c1ccc2nc3cc(Cl)ccc3c(=O)n2c1 | 7.94
COc1ccc(CCN2CC(C(=O)NCCc3ccc(C(F)(F)F)cc3)CCC2=O)cc1 (stereo not shown) | -46.8
O=C(CN1CCCCC1)NC(=O)NCc1ccccc1 | 14.3
Cc1ccc(CSCCNC(=O)CSCc2ccc([N+](=O)[O-])cc2)cc1 | -71.4
CC(=O)c1ccc(NC(=O)CSc2nc(N3CCOCC3)nc(N3CCOCC3)n2)cc1 | -7.67
O=C1Nc2ccccc2N(O)N1c1ccc(S(=O)(=O)N2CCCCCC2)cc1 | 1.75
CCN(CC)CCCN=C(C)C1=C(O)c2ccccc2C1=O | -41.2
CCn1c(C)[n+](CC)c2ccc(C(=O)N(C)c3ccccc3)cc21.[I-] | 37.4
CC(C(=O)O)n1nc2ccccc2n1 (stereo not shown) | 21.4
CCCNS(=O)(=O)c1ccc(OCC(=O)N2CCc3ccccc3C2)c(C)c1 | -65.9
